# Bioassay records: PubChem BioAssay, several laboratories
# SMARCA2 act = SMARCA2 function activation, primary screen; MG213 cells, MMTV-luciferase reporter, dexamethasone, overnight; activation, % at 9.1 µM; 370,000 compounds, 1% hits; in the data active = activation above about 7.8%;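 note: 0% = vehicle wells and 100% = reference activator wells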
# Hsp70 activator = Hsp70 transcriptional activation, primary screen | activation, % at 10 µM | AID 1203 | 200,000 compounds, 0.04% hits | HeLa Hsp70 promoter luciferase reporter, luminescence; scaled: vehicle 0, proteasome-inhibitor control 100%;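 active = activation above the mean across all tested compounds plus 3 SD, cutoff set per campaign, cut at about 5.5% in these data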;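 note: 100% = MG132 at 30 µM as the positive control and 0% = DMSO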
# GalR3 antagonist = blocks the human galanin receptor 3; O60755; HEK293 GalR3-CNG cAMP membrane potential fluorescence; galR3 body fused to GalR1 C-terminus; inhibition, % at 3 µM; 360,000 compounds, 0.44% hits; AID 651719;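 active = inhibition above the screen-wide average plus 3 SD, cut at about 13% in these data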;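 note: forskolin and galanin both at EC90 stimulate the cells; cAMP rise reported by CNG channel membrane potential dye signal; 0% = forskolin plus galanin with DMSO and 100% = forskolin alone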
# Target sequence (O60755 1-299 limits assumed): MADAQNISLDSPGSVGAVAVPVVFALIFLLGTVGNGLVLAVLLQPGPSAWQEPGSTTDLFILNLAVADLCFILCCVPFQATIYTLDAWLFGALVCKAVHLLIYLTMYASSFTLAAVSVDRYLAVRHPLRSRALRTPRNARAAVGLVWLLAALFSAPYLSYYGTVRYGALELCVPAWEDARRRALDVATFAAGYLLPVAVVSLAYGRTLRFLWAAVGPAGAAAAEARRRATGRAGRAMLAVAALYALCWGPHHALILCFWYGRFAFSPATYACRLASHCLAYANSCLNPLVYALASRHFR
# GAA850 FXN act = activators of GAA850 frataxin (FXN) promoter. 360,000 compounds, 0.56% hits. HEK293 lucGAA850 FXN promoter luciferase reporter, 24 h; percent of 10 µM SAHA response. activation, % at 6 µM. AID 540364;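 active = activation above the average of all compounds screened plus 3 SD, cutoff fixed separately per campaign, cut at about 7.5% in these data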;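 note: 0% = DMSO wells and 100% = 10 µM SAHA wells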
# HIF activator = HIF pathway transcriptional activation. U2OS HRE-luciferase reporter, luminescence; normalized: DMSO 0%, desferrioxamine 100%. activation, % at 7.5 µM (by protocol). 300,000 compounds, 0.32% hits. AID 1910;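 active = mean activation of at least 10% of the iron chelator positive control signal, with at least half of replicates also reaching 10%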
# GalR3 conf = GalR3 (human) antagonism, confirmation; shares compounds with GalR3 antagonist; HEK293 GalR3 CNG cAMP biosensor, membrane potential fluorescence; galR3 fused to GalR1 carboxy tail; challenged with forskolin and galanin at EC90; inhibition, % at 3 µM; 1,600 compounds, 59% hits;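 active = inhibition above the primary screen's cutoff, the mean inhibition of all screened compounds plus 3 SD, cut at about 13% in these data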;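 note: 0% = forskolin plus galanin and 100% = forskolin alone with DMSO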
# HEK-CNG parental = parental cell agonism counter-screen for GalR3 antagonists. HEK293-CNG parental cells, cAMP membrane potential fluorescence; normalised: DMSO wells 0%, forskolin wells 100%. shares compounds with GalR3 antagonist. 1,600 compounds, 10% hits. activation, % at 3 µM; in the data active = activation above about 1.3%
# * = called active by the depositor; · = no result given. Rows were chosen to be rich in hits. Some 2.2% of all compounds tested hit in one or more screens of this group.
SMILES,SMARCA2 act,Hsp70 activator,GalR3 antagonist,GAA850 FXN act,HIF activator,GalR3 conf,HEK-CNG parental
Cc1nc2ccc(C(=O)N3CCN(C(=O)OCc4ccccc4)CC3)cc2n1C1CCCC1,-6,·,·,·,·,·,·
CCCCCCNS(=O)(=O)c1ccc(NC(=O)C2CCCO2)cc1 (stereo not given),-2,0,15*,4,0,26*,0
O=C(O)c1ccc(O)c(O)c1,0,·,13*,-2,0,4,0
COc1ccc2[nH]c3c(c2c1)CCN1C(=O)N([C@@H](C)C(=O)NCCc2ccc(OC)c(OC)c2)C(=O)[C@]31C,0,·,26*,-4,0,-1,0
Cc1occc1-c1nnc(SCCNCCO)o1,-3,0,15*,-2,-1,5,0
COCC(C)n1c(-c2ccc3c(c2)NC(=O)CO3)csc1=Nc1ccc(OC(F)F)cc1 (stereo not given),-6,0,31*,-6,-1,92*,-1
Cc1ccc(C(=O)Nc2nc(=O)n(C)s2)cc1,4,0,-5,0,4,·,·
Nc1[nH]c(C(=O)c2ccccc2)c(-c2ccc3ccccc3c2)c1C(=O)NCc1ccc(F)cc1,-2,·,-1,·,·,·,·
COc1ccc(C2=NN(C(=O)c3cccs3)C(O)(C(F)(F)F)C2)cc1 (stereo not given),2,0,88*,4,1,94*,1
CC(=O)N1CCc2cc(S(=O)(=O)NCCCN3CCCCC3)ccc21,2,·,-5,1,-1,·,·
Oc1cccc2ccc(/C=C/c3ccccc3Br)nc12,5,·,-8,0,-3,·,·
C#CCNc1cccc2c1S(=O)(=O)N[C@H](C)CO2,-2,·,-5,·,·,·,·
CC(C)N1CCc2c(sc(NC(=O)c3ccco3)c2C(N)=O)C1,1,·,-2,2,1,·,·
CCN(CC)S(=O)(=O)c1ccc(NC(=O)c2ccc(CN3CCOCC3)cc2)cc1,-6,-1,101*,-4,·,106*,-1
FC(F)(F)c1ccccc1CN1CCCc2nc(-c3ccccc3)ccc21,2,·,-7,·,·,·,·
OC1(c2ccc(OC(F)F)cc2)CSC(=Nc2cccnc2)N1C1CC1 (stereo not given),-7,0,98*,0,0,-5,0
Cc1ccc2c(c1)C(=O)C(=O)N2CC(=O)Nc1ccccc1NC(=O)c1ccccn1,-2,·,20*,0,1,5,1
CCOC(=O)/C(C#N)=C/c1cn(CCC(=O)O)nc1-c1ccc(OC)cc1,-4,0,14*,-1,1,7,0
CC1CC(=O)NN=C1c1ccc(NCCO)c([N+](=O)[O-])c1 (stereo not given),0,0,64*,6,0,71*,0
C[C@@H]1NS(=O)(=O)c2ccc(F)cc2O[C@@H]1c1ccccc1,2,·,-9,·,·,·,·
CCC(=O)Nc1ccc(F)c(Cl)c1,-1,0,·,0,0,-3,0
CCOc1ccc(S(=O)(=O)NCc2ccncc2)cc1,-7,0,91*,-4,0,108*,0
CC1(C)Cc2ccccc2-c2nc3ccccc3c(=O)n21,0,0,·,0,0,3,0
S=c1[nH]nc(-c2ccccc2Cl)n1/N=C/C=C/c1ccco1,-1,·,-5,1,0,·,·
CCN(c1ccccc1)S(=O)(=O)c1ccc(C(=O)Nc2cccc(NC(C)=O)c2)cc1,-4,·,-9,-2,·,·,·
SMILES,SMARCA2 act,Hsp70 activator,GalR3 antagonist,GAA850 FXN act,HIF activator,GalR3 conf,HEK-CNG parental
O=C(CSc1nnc(-c2n[nH]c3ccccc23)n1-c1ccccc1)Nc1cccc(Cl)c1,4,0,21*,7,-1,14*,-1
COc1cccc(NC(=S)N(CCCN2CCCC2)Cc2ccco2)c1,-2,0,21*,-1,3,1,1
CCOc1ccc(Oc2ccccc2NC(=O)CSCC(=O)Nc2cc(C)on2)cc1,-4,·,40*,-3,0,73*,0
COc1ccc([C@H]2C=C(C(=O)O)O[C@@H](OCCCCO)C2)cc1,0,·,17*,3,0,-1,0
CCc1nc2ccccc2c(C(=O)OCC(=O)Nc2cccc(S(=O)(=O)NC3=NCCCCC3)c2)c1C,-3,·,14*,-2,1,0,-1
COc1cc(C=Nn2c(-c3ccccc3F)n[nH]c2=S)ccc1OCc1ccccc1,-4,·,·,·,·,·,·
CC(=O)Nc1ccc2nc(NC(=O)COc3ccccc3Cl)sc2c1,6,0,-1,1,2,·,·
CCCOC(=O)c1ccc(OCC(O)Cn2c(C)nc3ccccc32)cc1 (stereo not given),-8,0,105*,-4,1,123*,0
CCOC(=O)C1=C(C)NC2=C(C(=O)c3ccccc32)C1c1ccc(O)cc1 (stereo not given),-1,0,20*,2,1,8,0
O=C1N(CCCO)CCC12CCCCC2,-4,·,·,·,·,·,·
CC(C)(C)NCC(O)Cn1cc(C=O)c2ccccc21 (stereo not given),3,0,14*,4,0,36*,0
Oc1c(Br)cc(Br)cc1C=NCc1ccc(F)cc1,2,0,34*,1,0,5,0
CC(=O)N/C(=C/c1ccc2c(c1)OCO2)C(=O)NC(Cc1ccccc1)C(=O)O (stereo not given),-2,·,16*,0,0,0,0
CC(C)C[C@H]1COc2cc(Br)ccc2S(=O)(=O)N1Cc1cn(Cc2ccc(F)cc2)nn1,0,·,·,·,·,·,·
O=C(NC1CC2CCCC(C1)N2C(=O)NC1CCCCC1)c1ccc(F)cc1 (stereo not given),-4,0,-6,1,0,·,·
O=C(CCn1nnc2ccccc21)N1CCN(c2cccc(C(F)(F)F)c2)CC1,-7,·,·,·,·,·,·
